Most compounds without a hit are left out; they make up all but 9.9% or so of the library.
KB-V1 MDR tox: KB-V1 MDR subline cytotoxicity; KB-V1 MDR cells viability, CellTiter-Glo, 72 h; Potency, µM (series often up to 46.1 µM), most hits filed as cytotoxic; 3.4% of 400,000 active; AID 1347076; also: potency is read from the fitted curve at half-maximal effect; % is scaled to controls: 0 for no effect and ±100 for the full control effect; nearly all actives have a fitted effect of over 60% in size
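Cytotoxicity via CellTiter-Glo luminescence after 72 h compound exposure at 37 degrees C. Cells: drug-selected KB-V1 line, DMEM phenol-red free plus 10% FBS. Compounds tested at multiple concentrations; normalized data fitted to concentration-effect curves.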
SW480 rereplic: DNA re-replication induction in SW480 cells | SW480 DNA re-replication, Hoechst DNA content imaging, 48 h | Potency, µM (doses to about 46.1 µM), for inactives: at the top dose re-replication activation, usual class: activators | 1.8% of 340,000 active | AID 624297; also: potency is read from the fitted curve at half-maximal effect; % of control where 0% means no effect; nearly all actives have a fitted effect of over 55% in size
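Readout is total intensity of Hoechst-stained nuclei, excited at 405 nm and collected at 500-530 nm. Compound treatment lasted 48 hr at 37 C in 5% CO2 before staining.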
KB-3-1 cytotox: KB-3-1 parental cell cytotoxicity. KB-3-1 viability, CellTiter-Glo ATP luminescence, 72 h. Potency, µM (top dose mostly 46.1 µM), usual class: cytotoxic. 1.4% of 400,000 active; also: potency is read from the fitted curve at half-maximal effect; % is scaled to controls: 0 for no effect and ±100 for the full control effect; nearly all actives have a fitted effect of over 60% in size
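Screening of KB-3-1 cells (DMEM, 10% FBS, phenol-red free) ran from lowest to highest compound concentration; after 72 h at 37 °C viability was read luminescently and curves fitted.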
MCF10A rerep: DNA re-replication induction in MCF 10a cells | MCF 10A DNA re-replication, Hoechst nuclear intensity, 48 h | Potency, µM (titrated, usually from 46.1 µM), inactives show at the highest dose activity, positive = re-replication, hits mostly activators | 2.9% of 350,000 active | AID 624296; also: potency is read from the fitted curve at half-maximal effect; % of control where 0% means no effect; nearly all actives have a fitted effect of over 50% in size
IL1B secr inh: blocks inflammasome-driven IL-1 beta release; THP-1 LPS/ATP IL-1B secretion, AlphaLISA, 16 h; active compounds read low; activity change, % at 57.5 µM; 4.7% of 360,000 active; AID 743279; in the data active = activity change below about -50%; inconclusive = mostly about -30% to -49%; also: % is scaled to controls: 0 for no effect and ±100 for the full control effect
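THP-1 cells pretreated 1 hr with compounds (up to 57.5 uM final), then stimulated with LPS (250 ng/mL final) plus ATP (1.25 mM final); secreted IL-1B measured by AlphaLISA after 16 hr, decreased signal indicating inhibition.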
An asterisk follows results filed as active; i = inactive; u = inconclusive; x = no result given; ! = not active in a repeat; [ ] = remark or other dose. Unless noted, calls follow the shape of the dose curve; as a rule, active = well fitted curve in the direction sought with a large enough effect; inconclusive = small, poorly fitted or top-dose-only effect, or another doubt; inactive = no such curve, though single readings can be large; an effect the other way counts as inactive or inconclusive.

SMILES	KB-V1 MDR tox	SW480 rereplic	KB-3-1 cytotox	MCF10A rerep	IL1B secr inh
O=C(OCc1ccccc1)N1C=CC2CC1c1c(Cl)cccc12 (stereo not given)	i	13%	i	23µM*	-8
COc1ccc(NC(=O)C(C(C)C)N2Cc3ccccc3C2=O)cc1 (stereo not given)	u	x	i	x	x
COc1ccc(C2C=C(C34CC5CC(CC(C5)C3)C4)NC(=S)N2)cc1OC (stereo not given)	18µM*	u	i	10%	-22
CCn1c(N)[n+](CC(=O)Nc2ccc(SC(F)F)cc2)c2ccccc21	u	u	u	u	-97*
COc1cc(C(=S)N2CCCCC2)ccc1OCC(=O)Nc1ccccc1Cl	i	u	i	u	-70*
Brc1ccc(-c2nn3c(-c4ccccn4)nnc3s2)o1	18µM*	-8%	u	3%	-51*
CCCCNc1c(-c2ccc(OC)c(SC(C)CC)c2)nc2ccc(C)cn12 (stereo not given)	18µM*!	13%[9.22 µM]	u	u	-100*!
CC(CC12CC3CC(CC(C3)C1)C2)NCc1ccccc1O (stereo not given)	i	u	i	u	-85*
CN(Cc1ccccc1C(F)(F)F)C(=O)C1CCC(=O)N(CC2CCCCC2)C1 (stereo not given)	u	x	i	x	9
Cc1ccc(-n2ncc3c(=O)[nH]c(SCC(=O)N4CCOCC4)nc32)cc1	i	-5%	i	26µM*	15
COC1=CCC2([N+](=O)[O-])CN(CCO)CC1([N+](=O)[O-])C2 (stereo not given)	i	-2%	i	0%	18
O=C1N[C@H](Cc2ccccc2)COC(=O)[C@H](Cc2ccc(F)cc2)CC/C=C/C[C@H]1CC(=O)N(CCO)Cc1ccccc1	i	13%	i	19%	0
COc1ccc(-c2cc(=O)c3ccc(O)cc3o2)cc1	i	7%	i	19%	5
CCOC(=O)C1CCCN(C(=O)c2ccc(Cl)c(S(=O)(=O)N3CCc4ccccc43)c2)C1 (stereo not given)	u	2%	i	u	45
COc1ccc(N/C(N)=N/c2nc(C)c(Cc3ccccc3)c(=O)[nH]2)cc1	i	5%	i	17%	7
COC(=O)Cc1ccc(OC2(C)CCN(Cc3ccccc3OC(F)F)C2)cc1 (stereo not given)	i	x	i	x	-54*
O=C(NCC1CCCO1)C(c1cccs1)N(Cc1ccccc1)C(=O)c1ccc(-c2ccccc2)[nH]1 (stereo not given)	3.7µM*	25%	i	26%	0
O=C(Oc1ccc2[nH]cc(CCN3C(=O)c4ccccc4C3=O)c2c1)c1ccco1	i	-8%	i	12µM*	-23
CCC(C)Nc1nc(-c2c[nH]c3ccccc23)cs1 (stereo not given)	i	u	i	u	-82*
O=C(Nc1cccc(C(F)(F)F)c1)N1CCC(c2nc(-c3ccc(F)cc3)no2)CC1	2.6µM*	8%	i	u	u
CCOc1c(Br)cc(/C=C(\C#N)C(=O)NC2CC2)cc1OC	u	2%	i	8%	-13
CCCc1ccc2oc(C(=O)N3CCN(C4CCS(=O)(=O)C4)CC3)c(C)c2c1 (stereo not given)	i	-9%	i	0%	-5
COc1ccccc1CNC(=O)COC(=O)c1cc2ccccc2o1	i	-5%	i	7%	-13
COc1ccc(NC(=O)Cn2c(C(C)C)nc(C)cc2=O)cc1Cl	i	u	i	8%	3
Cc1cc(=O)oc2cc(OCC(=O)NC3CCCCC3)ccc12	i	1%	i	5%	-2
SMILES	KB-V1 MDR tox	SW480 rereplic	KB-3-1 cytotox	MCF10A rerep	IL1B secr inh
O=P(c1ccccc1)(c1ccccc1)c1nc(-c2ccccc2)oc1N1CCOCC1	i	-7%	i	5%	-24
COc1ccc(NC(=O)CC2C(=O)N(C)C(=S)N2Cc2ccc3c(c2)OCO3)cc1 (stereo not given)	15µM*	u	i	5%	12
Clc1nssc1=Nc1ccccc1	i	-4%	i	-4%	-29
COC(=O)CSc1nc(SC)nc2c1sc1nc(-c3ccco3)c3c(c12)CC(C)(C)OC3	i	-2%	i	1%	27
Cc1ccc(C(=O)N2CCN3C(=O)c4ccccc4C23c2ccc(Cl)cc2)cc1 (stereo not given)	i	u	i	u	0
CCC(=O)OCC(=O)N=c1sccn1Cc1ccc(C)cc1	i	-14%	i	-12%	3
Cc1ccc(Cn2c(C(CO)Nc3nc(-c4ccc(F)cc4)cs3)nc3ccccc32)cc1 (stereo not given)	i	18%	16µM*	u	-69*
COc1ccc(Nc2nc3[nH]c(=O)cc(O)c3s2)cc1	i	2%	i	16%	-13
Fc1ccc(/C=C/c2ccc3ccccc3n2)cc1	i	x	12µM*	x	x
COc1cccc(CNCC(O)COc2ccc(C(=O)c3ccccc3)cc2)c1 (stereo not given)	i	-5%	i	u	-19
COc1ccc(-c2[nH]c3ccccc3c2SCCNC(=O)c2cc3ccccc3oc2=O)cc1	i	13%	i	13%	20
CC(C)OC(=O)c1ccc(Cn2nnc3sc4c(c3c2=O)CCCC4)cc1	i	x	i	x	x
COc1cc2c(cc1OC)C1(Nc3c-2c(-c2ccccc2)nn3-c2ccccc2)C(=O)Nc2ccccc21 (stereo not given)	u	5.2µM*	u	u	7
Cc1ccc(-c2c[n+](CC(=O)Nc3ccc(C)cc3C)c3n2CCC3)cc1	u	u	i	u	-73*
Cn1cc(C=CC(=O)O)c2nccnc21	i	x	i	x	45
COc1ccccc1CNC(=O)Cn1ncn2c(cc3sccc32)c1=O	i	x	i	x	x
COc1ccccc1/C=N/Nc1nncc2ccccc12	i	-7%	i	-2%	-3
COCCCNC(=O)c1ccc2c(c1)N=C(C)c1c(C)ccc(C)c1S2	0.052µM*	x	0.016µM*	x	x
COC(=O)[C@@]1(Cc2ccc(F)cc2)[C@H]2c3cc(C(=O)N(C)C)n(Cc4ccc(C)c(F)c4F)c3C[C@H]2CN1C(=O)c1ccccc1	u	x	u	x	-75*
COc1ccc(C(C(=O)NCc2ccccc2)N(C(=O)c2snc(C(N)=O)c2N)c2ccccc2OC)cc1 (stereo not given)	i	u	u	2%	-55*
O=S(=O)(c1ccc(F)c(F)c1)N1CCN(S(=O)(=O)c2cccs2)CC1	i	-23%	i	-4%	i
COc1ccc(CNC(=O)COC(=O)CN2C(=O)NC3(CCCC3)C2=O)cc1	i	-13%	i	0%	17
O=C(CSc1nc2ccccc2s1)Nc1cc(S(=O)(=O)N2CCOCC2)ccc1O	i	-4%	i	11%	20
O=C(c1ccccc1)c1c2c(cc3sc4ccccc4[n+]13)-c1cccc3cccc-2c13	u	8%	21µM*	u	-108*
COc1ccc(S(=O)(=O)N2CCN(C(=O)c3cc(-c4ccc(C)cc4)n[nH]3)CC2)cc1	u	u	i	13%	-83*
O=C(Nc1nc(-c2ccccc2)cs1)c1ccc2c(=O)n3c(nc2c1)CCCCC3	u	-7%	u	18µM*	-15
Oc1ccc(N=Nc2cccc(C(F)(F)F)c2)cc1C=Nc1ccc(N2CCOCC2)cc1	i	u	i	5.8µM*	42
